Calls of active or inactive are those of the source.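 Rule for the calls: active = GFP response vs DMSO above 150% with enough events counted; inconclusive = fewer than 70 events counted for a yeast strain; inactive = the rest.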
Experiment: MEP2-GFP expression modulation in yeast, confirmation, flow cytometry, third cherry pick, S. cerevisiae (AID 504321);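 note: median per-cell GFP fluorescence by flow cytometry across all yeast cells; ratio of sample to DMSO median GFP so 100% equals the DMSO level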
Details: S. cerevisiae MEP2-GFP strain, 3 h, at 10 µM, active compounds read high

GFP response vs DMSO, active:
Cc1ccc2c(Cl)cc(Cl)c(O)c2n1 168%

GFP response vs DMSO, inactive:
COc1ccccc1OCc1cc(C(=O)N2CCN(C)C(c3ccccc3)C2)no1 (configuration not stated) 110%
CC(=O)Nc1ccc(-c2nc3ccccc3o2)cc1 110%
CC1=NNC(=O)/C1=C\c1cn(-c2ccccc2)nc1-c1ccc(F)cc1 131%
COc1ccc(NC(=O)ON=C2c3ccccc3-c3ccccc32)cc1 105%
Cc1cc(C)c2ccc(N)nc2c1O 108%
CC1=CN2C(=N)/C(=C/c3ccco3)C(=O)N=C2S1 105%
Cc1ccc(NC(=O)O/N=C2\CCCCC2c2ccc([N+](=O)[O-])cc2[N+](=O)[O-])cc1 (configuration not stated) 105%
Nc1cccc2c1C(=O)c1ccc(Cl)cc1C2=O 116%
COCCCNc1nc(N)c([N+](=O)[O-])c(Nc2cc(OC)ccc2OC)n1 110%
Cc1ccc(C(=O)/C=C/Nc2cccc(O)c2)cc1 116%
COc1ccccc1Nc1nc(NCCCN(C)C)nc(N)c1[N+](=O)[O-] 112%
COc1cccc(N/C=C/C(=O)c2ccc(Cl)cc2)c1 114%
Cc1ccc(C)c(Nc2ncnc(N)c2[N+](=O)[O-])c1 108%
Cc1nc(Nc2ccc(Br)cc2Br)c([N+](=O)[O-])c(=O)[nH]1 112%
Nc1c(C(=O)O)ccc2c1C(=O)c1ccccc1C2=O 127%
COc1ccc(N/C(C)=C/C(=O)c2ccccc2)cc1 103%

Source: PubChem BioAssay AID504321 (NMMLSC, 2011)
